Measured values published in PubChem BioAssay (EPA / NIEHS).
Records with an inconclusive call do not appear. Activity calls are given as the source filed them. How the source made its calls, unless noted: active means hit-call score of the fitted dose curve at least 0.9, where 1 is the maximum; inactive means score below 0.9.

How the values were obtained:
[1] = BSK_LPS_PGE2: BioMAP Diversity Plus: LPS Assay for Prostaglandin E2 (PGE2) Biomarker Activity (AID 2283082); conditions: primary human HUVEC with PBMC; actives raise or lower the signal;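 on AC50: secreted prostaglandin E2 measured by ELISA in LPS-stimulated co-culture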
Method in brief: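 Primary human endothelial cells and blood mononuclear cells, co-cultured with LPS, receive test chemical; PGE2 ELISA follows at 24 h, with SRB-stained parallel cultures flagging cytotoxicity.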

[2] = read-out: Macrophage colony-stimulating factor (MCSF), CSF1 (gene 1435); assay: BSK_LPS_MCSF: BioMAP Diversity Plus: LPS Assay for Macrophage colony-stimulating factor (MCSF) Biomarker Activity (AID 2283083); conditions: primary human HUVEC with PBMC; actives raise or lower the signal
Method in brief: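 Compound is added to a human vascular primary co-culture of umbilical vein endothelium and blood mononuclear cells. After 24 h, M-CSF is quantified by ELISA. Signal changes are fitted in both directions against DMSO.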

[3] = read-out: Tissue Factor, F3 (gene 2152); assay: BSK_LPS_TissueFactor: BioMAP Diversity Plus: LPS Assay for Tissue Factor Biomarker Activity (AID 2283084); conditions: primary human HUVEC with PBMC; actives raise or lower the signal
Method in brief: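 In this co-culture system of umbilical vein endothelium with PBMC, stimulated with LPS, cell-surface CD142 is detected by ELISA at 24 h. Endpoint values derive from bidirectional fitting, DMSO serving as baseline.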

[4] = read-out: Tumor necrosis factor (Homo sapiens) (UniProt P01375); assay: BSK_LPS_TNFa: BioMAP Diversity Plus: LPS Assay for Tumour Necrosis Factor alpha (TNFa) Biomarker Activity (AID 2283085); conditions: primary human HUVEC with PBMC; actives raise or lower the signal;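 on AC50: TNFa protein level quantified by ELISA in the co-culture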
Method in brief: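 ELISA-based TNFa endpoint in a human endothelial–PBMC co-culture sampled 24 h post-exposure. Curves were fitted in both directions using DMSO as baseline of activity.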

[5] = read-out: Vascular cell adhesion molecule 1 (VCAM1), VCAM1 (gene 7412); assay: BSK_LPS_VCAM1: BioMAP Diversity Plus: LPS Assay for Vascular cell adhesion molecule 1 (VCAM1) Biomarker Activity (AID 2283086); conditions: primary human HUVEC with PBMC; actives raise or lower the signal
Method in brief: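 Measured by ELISA: VCAM-1 in LPS-activated HUVEC/PBMC co-cultures 24 h after treatment. Values reflect bidirectional fitting with DMSO as baseline.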

CD38, CD38 (gene 952) = assay: BSK_SAg_CD38: BioMAP Diversity Plus: SAg Assay for CD38 Biomarker Activity (AID 2283087); conditions: primary human HUVEC with PBMC; actives raise or lower the signal
Method in brief: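 Measures CD38 on a human endothelial/PBMC co-culture driven by SEB and TSST-1, 24 h after compound exposure, using ELISA with fluorescence detection; DMSO defines baseline for bidirectional curve fitting.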

CD40, CD40 (gene 958) = assay: BSK_SAg_CD40: BioMAP Diversity Plus: SAg Assay for CD40 Biomarker Activity (AID 2283088); conditions: primary human HUVEC with PBMC; actives raise or lower the signal
Method in brief: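 Fluorescence ELISA read-out of CD40 from umbilical vein endothelium plus peripheral blood mononuclear cells, sampled 24 h after dosing. Values come from bidirectional curve fitting with DMSO as baseline.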

CD69, CD69 (gene 969) = assay: BSK_SAg_CD69: BioMAP Diversity Plus: SAg Assay for CD69 Biomarker Activity (AID 2283089); conditions: primary human HUVEC with PBMC; actives raise or lower the signal;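 on AC50: cell surface CD69 protein quantified by ELISA with fluorescence detection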
Method in brief: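 Primary human vascular co-culture (umbilical vein endothelium with peripheral blood mononuclear cells) exposed to test chemical for 24 h. CD69 levels quantified by fluorescence ELISA; DMSO served as negative control for bidirectional fitting.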

[6] = read-out: Monocyte Chemoattractant Protein-1 (MCP1), CCL2 (gene 6347); assay: BSK_SAg_MCP1: BioMAP Diversity Plus: SAg Assay for Monocyte Chemoattractant Protein-1 (MCP1) Biomarker Activity (AID 2283090); conditions: primary human HUVEC with PBMC; actives raise or lower the signal
Method in brief: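 Values derive from bidirectional fitting of ELISA-measured MCP1 against DMSO controls. Readings were taken 24 h after dosing human vascular endothelial cells co-cultured with peripheral blood mononuclear cells under superantigen stimulation.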

[7] = read-out: E-selectin (Homo sapiens) (UniProt P16581); assay: BSK_SAg_Eselectin: BioMAP Diversity Plus: SAg Assay for Eselectin Biomarker Activity (AID 2283091); conditions: primary human HUVEC with PBMC; actives raise or lower the signal
Method in brief: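 Primary human endothelial cells and peripheral blood mononuclear cells were co-cultured and exposed to chemical for 24 hours. E-selectin levels were then quantified by ELISA, with bidirectional curve fitting normalised to DMSO controls.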

[8] = read-out: Monokine induced gamma interferon (MIG), CXCL9 (gene 4283); assay: BSK_SAg_MIG: BioMAP Diversity Plus: SAg Assay for Monokine induced gamma interferon (MIG) Biomarker Activity (AID 2283092); conditions: primary human HUVEC with PBMC; actives raise or lower the signal
Method in brief: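 Endothelial cells and PBMC were co-cultured, exposed to test chemicals, and sampled 24 h later. MIG was measured by ELISA, and responses were fitted in both directions relative to DMSO.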

[9] = BSK_SAg_PBMCCytotoxicity: PBMC Cytotoxicity Assessment in the BioMAP Diversity Plus: SAg Assay (AID 2283093); conditions: primary human HUVEC with PBMC;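 further: PBMC viability measured as Alamar Blue reduction fluorescence at 546/580 nm; fitted both ways against DMSO so a hit may be loss or gain of signal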;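 on AC50: PBMC superantigen activated with SEB plus TSST-1 one hour after compound addition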
Method in brief: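 Alamar Blue reduction (6 h, ex/em 546/580 nm) read after 90 h culture of PBMC pre-dosed 1 h then stimulated with SEB plus TSST-1, 20 ng/mL each. Gain or loss of signal fitted relative to DMSO.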

[10] = read-out: Interleukin-8 (IL8), CXCL8 (gene 3576); assay: BSK_SAg_IL8: BioMAP Diversity Plus: SAg Assay for Interleukin-8 (IL8) Biomarker Activity (AID 2283094); conditions: primary human HUVEC with PBMC; actives raise or lower the signal
Method in brief: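 Primary human endothelial cells with PBMC, exposed 24 h; IL-8 determined by ELISA, analysed bidirectionally relative to DMSO.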

[11] = BSK_SAg_Proliferation: Cell Proliferation Assessment in the BioMAP Diversity Plus: SAg Assay (AID 2283095); conditions: primary human HUVEC with PBMC;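 further: relative cell number as total protein by SRB absorbance in sub-confluent culture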
Method in brief: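 A human primary co-culture of umbilical vein endothelium and blood mononuclear cells receives compound; relative cell number is quantified at 96 h by SRB staining and 560 nm absorbance, with DMSO-referenced bidirectional curve fitting.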

[12] = BSK_SAg_SRB: Viability Assessment in the BioMAP Diversity Plus: SAg Assay (AID 2283096); conditions: primary human HUVEC with PBMC;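 further: cells read one day after compound addition; hits may be either gain or loss of signal compared with DMSO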
Method in brief: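 SRB absorbance at 560 nm served as the viability read-out. Cells (HUVEC plus peripheral blood mononuclear cells) were TCA-fixed and stained 24 h post-dosing; activity fitted in both directions against DMSO controls.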

[13] = biological target: human CYP19A1, CYP19A1 (gene 1588) (UniProt P11511); assay: NVS_ADME_hCYP19A1: NovaScreen (NVS) CYP450-related Enzyme Activity (ADME) Assay for human CYP19A1 (AID 2283098; active means hit-call score of the fitted dose curve at least 0.9, where 1 is the maximum)
Method in brief: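 Primary testing was in duplicate at a single 10 uM concentration, with actives followed up in concentration-response series. Fluorescence read-out of recombinant enzyme activity at 0.5 h, cell-free. Acetonitrile was the negative-control baseline.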

[14] = biological target: human CYP2B6, CYP2B6 (gene 1555) (UniProt P20813); assay: NVS_ADME_hCYP2B6: NovaScreen (NVS) CYP450-related Enzyme Activity (ADME) Assay for human CYP2B6 (AID 2283101; active means hit-call score of the fitted dose curve at least 0.9, where 1 is the maximum)
Method in brief: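 Cell-free recombinant enzyme assay with a fluorogenic substrate; fluorescence intensity read 1 hour after dosing. Loss of signal relative to acetonitrile negative control indicates inhibition. Primary screen run in duplicate at 10 uM, actives then tested in concentration series.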

[15] = biological target: human CYP1A2, CYP1A2 (gene 1544) (UniProt P05177); assay: NVS_ADME_hCYP1A2: NovaScreen (NVS) CYP450-related Enzyme Activity (ADME) Assay for human CYP1A2 (AID 2283102; active means hit-call score of the fitted dose curve at least 0.9, where 1 is the maximum;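 further: fluorescence from turnover of a fluorogenic substrate by recombinant insect-cell CYP1A2; potency for inhibition since loss of fluorescence marks reduced CYP1A2 activity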)
Method in brief: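 Compounds were tested at 10 uM in duplicate against recombinant CYP1A2 produced in insect cells. Enzyme activity was measured by fluorescence 0.5 h after dosing, with loss of signal versus acetonitrile control. Active compounds were re-tested in concentration series.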

Measured: AC50

Chain of Tumor necrosis factor (Homo sapiens) (P01375 whole entry, looked up): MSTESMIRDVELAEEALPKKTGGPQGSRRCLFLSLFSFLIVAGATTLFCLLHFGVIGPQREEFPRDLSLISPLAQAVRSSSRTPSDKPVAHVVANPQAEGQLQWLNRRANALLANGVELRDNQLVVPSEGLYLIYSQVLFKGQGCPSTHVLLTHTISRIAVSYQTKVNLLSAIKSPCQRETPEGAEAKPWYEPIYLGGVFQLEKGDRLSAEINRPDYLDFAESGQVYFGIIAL
Chain of E-selectin (Homo sapiens) (P16581 whole entry, looked up): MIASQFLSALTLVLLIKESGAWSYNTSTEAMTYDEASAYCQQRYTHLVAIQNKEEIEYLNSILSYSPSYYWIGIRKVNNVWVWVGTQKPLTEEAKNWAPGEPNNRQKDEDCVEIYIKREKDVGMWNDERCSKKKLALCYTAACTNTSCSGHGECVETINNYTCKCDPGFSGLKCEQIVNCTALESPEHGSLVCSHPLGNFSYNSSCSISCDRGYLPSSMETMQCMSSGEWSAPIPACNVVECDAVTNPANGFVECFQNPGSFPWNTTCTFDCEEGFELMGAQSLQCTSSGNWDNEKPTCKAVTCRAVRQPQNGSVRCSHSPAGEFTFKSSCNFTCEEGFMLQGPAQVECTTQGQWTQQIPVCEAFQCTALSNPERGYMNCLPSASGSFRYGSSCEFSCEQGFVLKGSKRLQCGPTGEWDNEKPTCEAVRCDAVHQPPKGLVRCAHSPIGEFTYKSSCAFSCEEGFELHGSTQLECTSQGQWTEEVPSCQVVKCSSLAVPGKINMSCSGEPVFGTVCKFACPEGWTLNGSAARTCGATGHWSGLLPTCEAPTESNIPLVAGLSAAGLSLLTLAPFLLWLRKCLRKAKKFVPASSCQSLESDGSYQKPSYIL
Chain of human CYP1A2, CYP1A2 (gene 1544) (P05177 whole entry, looked up): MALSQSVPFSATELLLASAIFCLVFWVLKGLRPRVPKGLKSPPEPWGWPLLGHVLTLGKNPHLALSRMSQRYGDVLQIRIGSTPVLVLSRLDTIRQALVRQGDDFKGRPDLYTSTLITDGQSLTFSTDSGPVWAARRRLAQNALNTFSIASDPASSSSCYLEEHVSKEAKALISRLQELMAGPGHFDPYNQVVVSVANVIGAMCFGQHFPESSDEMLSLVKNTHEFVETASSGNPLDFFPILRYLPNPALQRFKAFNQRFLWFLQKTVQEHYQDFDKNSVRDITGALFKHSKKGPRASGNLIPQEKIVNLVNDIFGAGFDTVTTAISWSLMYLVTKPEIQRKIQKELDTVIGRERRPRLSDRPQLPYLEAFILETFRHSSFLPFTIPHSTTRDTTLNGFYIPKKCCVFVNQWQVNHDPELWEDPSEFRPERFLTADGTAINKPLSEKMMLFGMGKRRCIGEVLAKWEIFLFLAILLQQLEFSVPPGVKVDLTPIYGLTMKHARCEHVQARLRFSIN
Chain of human CYP19A1, CYP19A1 (gene 1588) (P11511 whole entry, looked up): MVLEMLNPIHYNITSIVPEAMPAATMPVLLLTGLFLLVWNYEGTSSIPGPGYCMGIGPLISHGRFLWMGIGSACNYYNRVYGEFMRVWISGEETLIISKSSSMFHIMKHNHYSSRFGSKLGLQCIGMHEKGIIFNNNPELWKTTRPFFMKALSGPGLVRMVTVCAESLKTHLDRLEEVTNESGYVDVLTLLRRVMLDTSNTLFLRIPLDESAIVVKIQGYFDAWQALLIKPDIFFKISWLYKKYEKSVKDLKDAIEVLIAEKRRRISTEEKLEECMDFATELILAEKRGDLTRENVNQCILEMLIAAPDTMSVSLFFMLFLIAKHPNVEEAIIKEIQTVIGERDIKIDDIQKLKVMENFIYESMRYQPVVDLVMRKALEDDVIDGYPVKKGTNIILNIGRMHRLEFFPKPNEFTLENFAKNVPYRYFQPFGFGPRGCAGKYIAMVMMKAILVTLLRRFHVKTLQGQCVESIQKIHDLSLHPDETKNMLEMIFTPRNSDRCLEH
Chain of human CYP2B6, CYP2B6 (gene 1555) (P20813 whole entry, looked up): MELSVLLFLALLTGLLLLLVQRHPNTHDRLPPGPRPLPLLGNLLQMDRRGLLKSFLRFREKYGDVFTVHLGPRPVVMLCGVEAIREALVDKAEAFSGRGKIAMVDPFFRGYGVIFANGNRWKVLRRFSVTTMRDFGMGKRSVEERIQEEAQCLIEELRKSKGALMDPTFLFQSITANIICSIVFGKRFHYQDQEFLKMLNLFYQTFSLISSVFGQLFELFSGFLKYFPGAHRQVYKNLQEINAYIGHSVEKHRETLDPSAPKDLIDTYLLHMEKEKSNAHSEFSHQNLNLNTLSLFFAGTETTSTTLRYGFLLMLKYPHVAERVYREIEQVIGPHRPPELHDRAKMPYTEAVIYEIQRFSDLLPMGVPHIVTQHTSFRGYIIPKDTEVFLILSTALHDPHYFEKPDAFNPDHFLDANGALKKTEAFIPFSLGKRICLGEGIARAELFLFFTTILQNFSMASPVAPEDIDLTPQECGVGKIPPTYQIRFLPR

CC(CO)OC(C)CO (stereo not drawn) (tested in a mixture with another compound)
not listed: [13] | [14] | [15]
inactive: all other assays above

Nc1ccc(S(=O)(=O)c2ccc(N)cc2)cc1
not listed: [13] | [14] | [15]
inactive: all other assays above

NS(=O)(=O)c1cc2c(cc1Cl)NCNS2(=O)=O
not listed: [13] | [14] | [15]
inactive: all other assays above

CCCCc1ccc2c(n1)[C@@H](c1ccc(OC)cc1C[C@H](C)C(=O)O)[C@H](C(=O)O)[C@H]2c1ccc2c(c1)OCO2
not listed: [13] | [14] | [15]
inactive: all other assays above

COc1ccc(C)cc1N
not listed: [13] | [14] | [15]
inactive: all other assays above

CCCCCCC(=O)OCC
not listed: [13] | [14] | [15]
inactive: all other assays above

CCOC(=O)C(C)(C)Oc1ccc(Cl)cc1
not listed: [13] | [14] | [15]
inactive: all other assays above

Cc1nc(-c2ccc3c(c2)CCN(CCC2CCC(NC(=O)/C=C/c4ccc(F)cc4)CC2)CC3)no1 (stereo not drawn)
active: [1] 1.45 µM | [2] 9.3 µM | [5] 9.3 µM | CD38, CD38 (gene 952) 9.3 µM | CD40, CD40 (gene 958) 6.43 µM
not listed: [14] | [15]
inactive: all other assays above

CC(=O)OCCOCCOCCOC(C)=O
not listed: [13] | [14] | [15]
inactive: all other assays above

C1CCC(SSC2CCCCC2)CC1
active: [4] 32.5 µM | [5] 20 µM | CD38, CD38 (gene 952) 20 µM | CD40, CD40 (gene 958) 27 µM | CD69, CD69 (gene 969) 20 µM | [7] 32.7 µM | [9] 16.1 µM | [11] 15 µM
inactive: [1] | [2] | [3] | [6] | [8] | [10] | [12]

Cc1ccc(N(C)C)cc1
not listed: [13] | [14] | [15]
inactive: all other assays above

Oc1ccc2ccccc2c1N=Nc1ccccc1
active: [1] 2.4 µM | [4] 1.98 µM | [7] 4.27 µM | [11] 12.2 µM
not listed: [13] | [14] | [15]
inactive: all other assays above

Cc1ccc(C)c(C)c1
not listed: [13] | [14] | [15]
inactive: all other assays above

COCCOC[C@H](CC1(C(=O)NC2CCC(C(=O)O)CC2)CCCC1)C(=O)Oc1ccc2c(c1)CCC2 (stereo partly drawn)
not listed: [13] | [14] | [15]
inactive: all other assays above

C=CCOC(=O)c1ccccc1C(=O)OCC=C
active: [14] 7.79 µM | [15] 3.03 µM
not listed: [13]
inactive: all other assays above

CN1CCCC1=O
not listed: [13] | [14] | [15]
inactive: all other assays above
